# Measurements taken from PubChem BioAssay (NCATS).
# Values joined by “and” are separate entries in the source; they are usually repeats but may differ in a detail not shown here. Equal entries are not always repeated. Records with an inconclusive call do not appear. Entries that show only a call come without a potency. Some structures have more than one record in an assay (separate samples or runs), and their calls can disagree. Active and inactive are the calls of the source. Unless noted, the call rests on the fitted dose curve; in most records, active means well fitted curve in the direction sought with a large enough effect; inconclusive means small, poorly fitted or top-dose-only effect, or another doubt; inactive means no such curve, though single readings can be large; an effect the other way counts as inactive or inconclusive.
# Columns and labels:
# [1] = qHTS assay for measurement of the activity of small molecule inhibitors on Zika virus induced Caspase-3 activity in human iPSC derived neural progenitor cells (hNPCs) (AID 1224857); further: nearly all actives have a fitted effect of over 65% in size
# Method in brief: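 Human iPSC-derived neural progenitor cells pretreated 1 hr with compounds, then infected with Zika virus (2 FFU/cell) for 6 hours at 37 C. Caspase-3/7 measured by Caspase-Glo luminescence; % inhibition calculated from induction scaled to uninfected (0%) and infected (100%) wells.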
# [2] = qHTS assay for measurement of the activity of small molecule inhibitors on Zika virus induced Caspase-3 activity in human astrocytoma cells (AID 1224859)
# Method in brief: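 SNB-19 astrocytoma cells, 250/well, pretreated 1 h with compounds, then Zika virus at 2 FFU/cell for 6 h at 37 C; Caspase-Glo 3/7 luminescence after 30 min; percent inhibition normalised to uninfected and infected controls.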
# [3] = qHTS Screen of the MIPE 4.0 Collection Against Ewings Sarcoma (RDES) (AID 1259252); further: nearly all actives have a fitted effect of over 35% in size; further: potency means the concentration at half of the fitted maximal effect
# Method in brief: (§1)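 Viability screen: 48 h incubation at 37C, 95% humidity, 5% CO2 with serially titrated compound, followed by CellTiter-Glo readout.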
# [4] = qHTS Screen of the MIPE 4.0 Collection Against Ewings Sarcoma (TC71) (AID 1259253); further: nearly all actives have a fitted effect of over 40% in size; further: potency means the concentration at half of the fitted maximal effect
# Method in brief: as §1
# [5] = qHTS Screen of the MIPE 4.0 Collection Against Ewings Sarcoma (EW8) (AID 1259255); further: nearly all actives have a fitted effect of over 35% in size; further: potency means the concentration at half of the fitted maximal effect
# Method in brief: as §1
# [6] = qHTS Screen of the MIPE 4.0 Collection Against Ewings Sarcoma (TC32) (AID 1259256); further: nearly all actives have a fitted effect of over 45% in size; further: potency means the concentration at half of the fitted maximal effect
# Method in brief: as §1
# [7] = qHTS assay to identify small molecule inhibitors of chordoma cells - UCH-1 (AID 1259355); further: nearly all actives have a fitted effect of over 55% in size
# Method in brief: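 Cells (800/well) were seeded and left overnight at 37 C, 5% CO2, then treated with drugs at 15 concentrations plus a combination mix of auranofin, camptothecin, doxorubicin, rubitecan and topotecan. Viability after 48hr was read by CellTiter-Glo luminescence.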
# [8] = qHTS assay to identify small molecule inhibitors of chordoma cells - UCH-2 (AID 1259356); further: potency means the concentration at half of the fitted maximal effect
# [9] = P-glycoprotein substrates identified in KB-8-5-11 adenocarcinoma cell line, qHTS therapeutic library screen (AID 1346987); further: nearly all actives have a fitted effect of over 65% in size; further: potency means the concentration at half of the fitted maximal effect
# Method in brief: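 P-gp-mediated resistance screen: KB-8-5-11 cells treated 72 h with compounds in dose-response. CellTiter-Glo viability.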
# [10] = NS1 protein of Zika virus - qHTS assay to identify small molecule inhibitors in human HEK 293 cells (AID 1347053); further: nearly all actives have a fitted effect of over 55% in size; further: potency means the concentration at half of the fitted maximal effect
# Method in brief: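 HEK 293 cells pretreated with compound for 1 h, then infected with ZIKV MR766 (MOI 0.5) for 24 h at 37 C. NS1 detected by TR-FRET with two anti-NS1 antibodies; normalized to uninfected (0%) and infected (100%) wells.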
# [11] = Natriuretic polypeptide receptor (hNpr1) antagonism - Pilot counterscreen GloSensor control cell line (AID 1347045; calls by dose curve; further: series mostly up to about 38 µM)
# Method in brief: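 This counterscreen uses HEK293 cells expressing the GIP/pGS-40F cGMP biosensor. Compound-treated cells are challenged with 50 uM sodium nitroprusside, and the luciferase signal is compared before and after stimulation.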
# [12] = target: Atrial natriuretic peptide receptor 1 (Homo sapiens) (UniProt P16066); assay: Natriuretic polypeptide receptor (hNpr1) antagonism - Pilot screen (AID 1347049; calls by dose curve;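 further: agonist-evoked cGMP luminescence read 20 min after hNppA addition; series mostly up to about 58 µM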)
# Chain of Atrial natriuretic peptide receptor 1 (Homo sapiens) (P16066 whole entry, looked up): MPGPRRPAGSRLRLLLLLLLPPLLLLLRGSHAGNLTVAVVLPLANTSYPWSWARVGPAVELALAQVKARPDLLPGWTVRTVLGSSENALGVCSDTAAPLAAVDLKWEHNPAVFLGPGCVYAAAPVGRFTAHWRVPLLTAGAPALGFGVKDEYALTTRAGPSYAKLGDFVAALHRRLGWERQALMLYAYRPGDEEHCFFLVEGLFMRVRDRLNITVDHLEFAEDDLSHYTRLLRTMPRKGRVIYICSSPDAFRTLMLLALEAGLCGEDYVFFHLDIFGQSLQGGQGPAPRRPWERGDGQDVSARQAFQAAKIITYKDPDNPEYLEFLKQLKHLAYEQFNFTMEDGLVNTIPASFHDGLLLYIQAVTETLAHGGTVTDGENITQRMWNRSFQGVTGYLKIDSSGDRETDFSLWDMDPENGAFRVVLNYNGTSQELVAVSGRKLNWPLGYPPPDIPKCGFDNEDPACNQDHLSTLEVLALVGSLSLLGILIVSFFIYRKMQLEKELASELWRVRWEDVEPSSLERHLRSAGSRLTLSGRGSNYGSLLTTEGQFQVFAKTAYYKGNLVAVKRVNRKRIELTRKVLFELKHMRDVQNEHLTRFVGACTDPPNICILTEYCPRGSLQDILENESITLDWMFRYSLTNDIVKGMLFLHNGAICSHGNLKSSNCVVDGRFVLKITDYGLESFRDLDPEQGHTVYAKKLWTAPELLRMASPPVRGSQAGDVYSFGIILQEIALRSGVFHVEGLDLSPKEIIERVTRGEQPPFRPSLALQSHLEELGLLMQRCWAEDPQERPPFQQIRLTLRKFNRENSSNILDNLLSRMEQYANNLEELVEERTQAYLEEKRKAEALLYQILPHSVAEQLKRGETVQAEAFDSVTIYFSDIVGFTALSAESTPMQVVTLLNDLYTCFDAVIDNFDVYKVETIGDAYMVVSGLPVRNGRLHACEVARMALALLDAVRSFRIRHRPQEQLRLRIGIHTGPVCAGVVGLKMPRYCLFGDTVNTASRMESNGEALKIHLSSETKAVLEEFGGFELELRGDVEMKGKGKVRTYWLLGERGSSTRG
# Method in brief: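 HEK293 cells expressing hNpr1 and GloSensor cGMP luciferase, 1500/well, loaded with 2% GloSensor reagent 2 h, compound 30 min at room temperature; luminescence read before and 20 min after 0.1 nM hNppA stimulation.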
# [13] = target: Atrial natriuretic peptide receptor 2 (Homo sapiens) (UniProt P20594); assay: Natriuretic polypeptide receptor (hNpr2) antagonism - Pilot subtype selectivity assay (AID 1347050; calls by dose curve)
# Chain of Atrial natriuretic peptide receptor 2 (Homo sapiens) (P20594 whole entry, looked up): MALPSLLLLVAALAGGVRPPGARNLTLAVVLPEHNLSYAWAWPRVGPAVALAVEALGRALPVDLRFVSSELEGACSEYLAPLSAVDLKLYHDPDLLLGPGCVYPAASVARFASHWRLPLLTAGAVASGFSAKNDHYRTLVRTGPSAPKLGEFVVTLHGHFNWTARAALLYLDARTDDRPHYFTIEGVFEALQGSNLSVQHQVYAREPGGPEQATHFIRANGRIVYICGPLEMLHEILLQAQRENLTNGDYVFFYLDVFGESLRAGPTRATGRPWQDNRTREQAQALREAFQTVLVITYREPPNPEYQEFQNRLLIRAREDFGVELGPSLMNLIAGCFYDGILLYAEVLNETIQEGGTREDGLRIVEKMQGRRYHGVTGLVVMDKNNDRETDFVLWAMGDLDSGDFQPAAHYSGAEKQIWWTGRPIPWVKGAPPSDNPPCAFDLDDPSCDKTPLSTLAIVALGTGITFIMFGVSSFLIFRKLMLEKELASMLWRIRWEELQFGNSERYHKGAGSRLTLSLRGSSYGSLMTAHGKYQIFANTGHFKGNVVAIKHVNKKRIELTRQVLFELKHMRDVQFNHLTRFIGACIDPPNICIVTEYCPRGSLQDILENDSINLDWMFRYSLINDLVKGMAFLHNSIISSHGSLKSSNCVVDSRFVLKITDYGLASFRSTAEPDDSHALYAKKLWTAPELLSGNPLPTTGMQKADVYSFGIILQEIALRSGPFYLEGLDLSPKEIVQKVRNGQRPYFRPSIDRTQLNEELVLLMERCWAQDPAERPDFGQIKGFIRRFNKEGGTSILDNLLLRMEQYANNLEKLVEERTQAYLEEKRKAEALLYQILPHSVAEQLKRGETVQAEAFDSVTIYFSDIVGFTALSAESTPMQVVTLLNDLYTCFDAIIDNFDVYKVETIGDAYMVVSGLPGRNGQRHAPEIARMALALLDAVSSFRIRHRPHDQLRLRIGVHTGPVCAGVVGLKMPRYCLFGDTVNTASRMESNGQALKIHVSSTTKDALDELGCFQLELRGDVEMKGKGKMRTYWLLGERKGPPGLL
# Method in brief: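 HEK293 cells expressing hNpr2 and a GloSensor cGMP luciferase sensor, 1500/well, preloaded 2 h with 2% GloSensor reagent, compound 30 min, then 1 nM hNppC for 20 min. Antagonism from luminescence after versus baseline pre-read; LOPAC in 1:5 titrations.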
# [14] = target: Tyrosine-protein phosphatase non-receptor type substrate 1 (Homo sapiens) + Leukocyte surface antigen CD47 (Homo sapiens) (UniProt P78324+Q08722); assay: CD47-SIRPalpha protein protein interaction - LANCE assay qHTS validation (AID 1347057; active means well fitted curve in the direction sought with a large enough effect in the signal ratio, with a control signal flat, not every such curve was filed as active; the % refers to the signal ratio; further: series mostly up to about 38 µM)
# Chain of Tyrosine-protein phosphatase non-receptor type substrate 1 (Homo sapiens) + Leukocyte surface antigen CD47 (Homo sapiens) (P78324 whole entry, looked up): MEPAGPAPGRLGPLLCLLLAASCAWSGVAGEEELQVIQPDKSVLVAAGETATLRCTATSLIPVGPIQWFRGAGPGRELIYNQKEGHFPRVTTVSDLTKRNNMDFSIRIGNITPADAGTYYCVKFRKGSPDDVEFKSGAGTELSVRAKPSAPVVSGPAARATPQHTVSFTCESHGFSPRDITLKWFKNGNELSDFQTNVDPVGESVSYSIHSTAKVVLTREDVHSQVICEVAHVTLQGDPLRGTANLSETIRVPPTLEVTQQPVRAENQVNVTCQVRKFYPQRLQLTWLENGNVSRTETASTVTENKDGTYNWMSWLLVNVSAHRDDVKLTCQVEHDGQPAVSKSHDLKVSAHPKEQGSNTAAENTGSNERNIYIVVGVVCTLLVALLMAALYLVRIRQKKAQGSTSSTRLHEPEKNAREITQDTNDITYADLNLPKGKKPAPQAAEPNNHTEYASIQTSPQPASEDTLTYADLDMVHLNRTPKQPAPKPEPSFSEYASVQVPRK
# Chain of Tyrosine-protein phosphatase non-receptor type substrate 1 (Homo sapiens) + Leukocyte surface antigen CD47 (Homo sapiens) (Q08722 whole entry, looked up): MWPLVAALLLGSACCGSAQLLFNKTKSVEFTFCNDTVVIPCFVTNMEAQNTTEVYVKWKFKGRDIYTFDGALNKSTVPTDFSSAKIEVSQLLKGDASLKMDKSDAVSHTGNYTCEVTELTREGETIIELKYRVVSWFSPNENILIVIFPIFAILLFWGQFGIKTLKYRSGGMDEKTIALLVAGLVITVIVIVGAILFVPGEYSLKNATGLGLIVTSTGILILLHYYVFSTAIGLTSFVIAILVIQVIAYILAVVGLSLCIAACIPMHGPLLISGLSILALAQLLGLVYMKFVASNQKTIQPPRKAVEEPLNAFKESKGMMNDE
# Method in brief: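 First, His-tagged CD47 and Eu-labelled anti-His antibody met the compound for 30 min; next, site-specifically biotinylated SIRPalpha was added for 30 min; finally streptavidin-APC was added before reading the TR-FRET ratio.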
Structure (SMILES),Potency [1],Potency [2],Potency [3],Potency [4],Potency [5],Potency [6],Potency [7],Potency [8],Potency [9],Potency [10],Potency [11],Potency [12],Potency [13],outcome [14]
CC1=NN(c2ccccc2)C(=O)C1,inactive,inactive,inactive,inactive,inactive,inactive,inactive,inactive,inactive,inactive,,,,
COc1cccc(N(C)C(=S)Oc2ccc3c(c2)CCCC3)n1,inactive,inactive,inactive,inactive,inactive,inactive,inactive,inactive,inactive,inactive and 18.7 µM (active),,,,
CCOCC(O)COc1ccc(NC(=O)CC[S+](C)C)cc1 (stereo not drawn),inactive,inactive,inactive,inactive,inactive,inactive,inactive,inactive,,inactive,,,,
COc1ncnc(NS(=O)(=O)c2ccc(N)cc2)c1OC,inactive,inactive,inactive,inactive,inactive,inactive,inactive,inactive,,inactive,,,,
N[C@@H](C(=O)N[C@@H]1C(=O)N2C(C(=O)O)=C(Cl)CS[C@H]12)c1ccccc1,inactive,inactive,inactive,inactive,inactive,inactive,inactive,inactive,inactive,inactive,,,,
C[C@@H]1C[C@H]2[C@@H]3CCC4=CC(=O)C=C[C@]4(C)[C@@]3(Cl)[C@@H](O)C[C@]2(C)[C@@]1(OC(=O)c1ccco1)C(=O)CCl,inactive,inactive,3.72 µM (active),4.69 µM (active),11.8 µM (active),11.8 µM (active),inactive,inactive,inactive,inactive,,,,
O=C(O)c1cc(=O)[nH]c(=O)[nH]1,inactive,inactive,inactive,inactive,inactive,inactive,inactive,inactive,inactive,inactive,,,,
CCOC(=O)[C@H](CCc1ccccc1)N[C@H]1CCc2ccccc2N(CC(=O)O)C1=O,inactive,inactive,23.5 µM (active),20.9 µM (active),23.5 µM (active),23.5 µM (active),inactive,inactive,,inactive,,,,
CC(C)(C)NC(=O)[C@H]1CC[C@H]2[C@@H]3CC[C@H]4NC(=O)C=C[C@]4(C)[C@H]3CC[C@]12C,inactive,inactive,1.05 µM (active),1.32 µM (active),5.9 µM (active),3.72 µM (active),inactive,inactive,inactive,inactive,,,,
NS(=O)(=O)c1cc2c(cc1Cl)NC(C(Cl)Cl)NS2(=O)=O (stereo not drawn),inactive,inactive,inactive,inactive,inactive,inactive,inactive,inactive,inactive,inactive,,,,
CCCc1cc(C(N)=S)ccn1,inactive,inactive,inactive,inactive,inactive,inactive,inactive,inactive,inactive,inactive,,,,
CC(C)(C)C(=O)OCOP(=O)(COCCn1cnc2c(N)ncnc21)OCOC(=O)C(C)(C)C,inactive,inactive,0.372 µM (active),0.833 µM (active),0.209 µM (active),inactive,inactive,inactive,inactive,inactive,,,,
O=P(O)(O)C(O)(Cc1cccnc1)P(=O)(O)O,inactive,inactive,inactive,inactive,inactive,inactive,inactive,inactive,inactive,inactive,,,,
CCCc1nc(C)c2c(=O)[nH]c(-c3cc(S(=O)(=O)N4CCN(CC)CC4)ccc3OCC)nn12,inactive,inactive,7.43 µM (active),8.33 µM (active),3.72 µM (active),9.35 µM (active),inactive,inactive,,inactive and 10.5 µM (active),,,,
CC(C)(Sc1cc(C(C)(C)C)c(O)c(C(C)(C)C)c1)Sc1cc(C(C)(C)C)c(O)c(C(C)(C)C)c1,inactive,inactive,2.96 µM (active),20.9 µM (active),inactive,9.35 µM (active),inactive,inactive,inactive,inactive,,,,
CC(C)(C#N)c1cc(Cn2cncn2)cc(C(C)(C)C#N)c1,inactive,inactive,inactive,inactive,inactive,inactive,inactive,inactive,,inactive,,,,
NCCCC(O)(P(=O)(O)O)P(=O)(O)O,inactive,inactive,inactive,inactive,inactive,inactive,inactive,inactive,,inactive,,,,
CC(C)Cn1cnc2c(N)nc3ccccc3c21,inactive,inactive,16.6 µM (active),18.7 µM (active),7.43 µM (active),18.7 µM (active),inactive,inactive,inactive,inactive,,,,
NC(=O)c1cccc(N)c1,inactive,inactive,inactive,inactive,inactive,inactive,,,,inactive,inactive,inactive,inactive,inactive
C[C@@H](NCCCc1cccc(C(F)(F)F)c1)c1cccc2ccccc12,inactive,inactive,inactive,1.48 µM (active),inactive,,,25.9 µM (active),inactive and 20.6 µM (active),inactive,,,,
